Results filed as inconclusive are left out. Values without a mark were called inactive. Activity calls are given as the source filed them. The call rests on the fitted dose curve; tested in HEK293 reporter line.
Test: qHTS for Inhibitors of the Functional Ribonucleoprotein Complex (vRNP) of Lassa (LASV) Arenavirus: Viability assay - alamar blue signal for LASV Primary Screen (AID 1347083)
Details: cell viability, alamar blue fluorescence (LASV minigenome counter-screen); series mostly up to 57.5 µM; activity change, negative = reduced viability: at the top concentration
Further: nearly all actives have a fitted effect of over 80% in size.
On the % scale 0 is the no-effect control and ±100 the full control effect; potency means the concentration at half of the fitted maximal effect.

In the case of `NC[C@H]1O[C@H](O[C@H]2[C@H](O[C@@H]3O[C@H](CO)[C@@H](O)[C@H]3O)C(O)[C@H](N)C[C@@H]2N)[C@H](N)[C@@H](O)[C@@H]1O` (stereo not given in full), the activity change, negative = reduced viability is reported as -0.396% [at 11.5 µM].

In order of rising “activity change, negative = reduced viability” value:
1. CN1[C@@H]2CCC[C@@H]1CC(NC(=O)c1nn(C)c3ccccc13)C2 (stereo not given in full)  -23%
2. CN1CCN(C(=O)C2CCCCC2)CC1  -11.4%
3. NC(N)=NS(=O)(=O)c1ccc(N)cc1  -9.23%
4. CC(C)CN(C[C@@H](O)[C@H](Cc1ccccc1)NC(=O)O[C@H]1CO[C@H]2OCC[C@H]21)S(=O)(=O)c1ccc(N)cc1  -8.55%
5. COc1cc(/C=C/C(=O)O[C@H]2CC[C@]34C[C@]35CC[C@]3(C)[C@@H]([C@H](C)CCC=C(C)C)CC[C@@]3(C)[C@@H]5CC[C@H]4C2(C)C)ccc1O  -5.68%
6. CC(=O)NC(=O)c1ccccc1O  -4.21%
7. CS(=O)(=O)c1ccc([C@@H](O)[C@@H](CF)NC(=O)C(Cl)Cl)cc1  -2.99%
8. COC(=O)C1=C(C)NC(C)=C(C(=O)OCCc2ccc(N3CCN(C(c4ccccc4)c4ccccc4)CC3)cc2)C1c1cccc([N+](=O)[O-])c1 (stereo not given)  -2.95%
9. CN(C)[C@@H]1C(=O)C(C(N)=O)=C(O)[C@@]2(O)C(=O)C3=C(O)c4c(O)cccc4C[C@H]3C[C@@H]12  -2.73%
10. CC(N)CCCC(C)(C)O (stereo not given)  -2.28%
11. O=S(=O)(O)c1ccc2nc(-c3ccccc3)[nH]c2c1  -1.93%
12. Nc1ccc(O)cc1  -1.58%
13. CCCC(CCC)(C(=O)OCC)C(=O)OCC  -1.46%
14. CCOC(=O)c1ccccc1O  -1.29%
15. CCO[C@H](Cc1ccc(OCCc2ccc(OS(C)(=O)=O)cc2)cc1)C(=O)O  -0.0818%
16. O=C(O)C(S)C(S)C(=O)O (stereo not given)  0.291%
17. CC(O)C(=O)O (stereo not given)  2.18%
18. CC(C)CCOC(=O)c1ccc(N(C)C)cc1  2.55%
19. CC(=O)Nc1ccc(S(=O)(=O)Nc2cc(C)on2)cc1  4.26%
20. C/C=C1\[C@H]2C=C(C)C[C@]1(N)c1ccc(=O)[nH]c1C2  5.14%
21. O=C(c1ccccc1)c1ccccc1  5.46%
22. Cc1ncc(CO)c(C=O)c1O  5.94%
23. O=C(O)COc1nn(Cc2ccccc2)c2ccccc12  6.34%
24. COC(=O)c1cc(Cl)c(NC(C)=O)cc1OC  6.35%
25. NCC(=O)CCC(=O)O  7.02%
26. CC(=O)NS(=O)(=O)c1ccc(N)cc1  7.06%
27. NC(=O)c1cc[n+](CC2=C(C(=O)[O-])N3C(=O)[C@@H](NC(=O)Cc4cccs4)[C@H]3SC2)cc1  8.29%
28. O=[N+]([O-])c1ccc(/C=N\O)o1  9.13%
29. COc1ccccc1N1CCN(CCCCNC(=O)c2ccc(-c3ccc(C(C)=O)cc3)cc2)CC1  10%
30. CCc1oc2ccccc2c1C(=O)c1cc(I)c(O)c(I)c1  10.3%
31. NS(=O)(=O)c1cc2c(cc1C(F)(F)F)NC(Cc1ccccc1)NS2(=O)=O (stereo not given)  12.7%
32. O=C(O)CCCC[P+](c1ccccc1)(c1ccccc1)c1ccccc1  16.3%
33. COCCc1ccccn1  19.6%
34. NC(=O)COCCN1CCN(C(c2ccccc2)c2ccc(Cl)cc2)CC1 (stereo not given)  21.6%

For `C#CCC(Cc1cnc2nc(N)nc(N)c2n1)c1ccc(C(=O)N[C@@H](CCC(=O)O)C(=O)O)cc1` (stereo not given in full), the Potency was 273 nM (active).
In the case of `NC(=O)N1c2ccccc2C=Cc2ccccc21`, the Potency is reported as “inactive”.
For `COc1cc(OC)c(C(=O)CCCN2CCCC2)c(OC)c1`, the Potency was “inactive”.
In the case of `CCCc1nn(C)c2c(=O)[nH]c(-c3cc(S(=O)(=O)N4CCN(C)CC4)ccc3OCC)nc12`, the Potency is reported as “inactive”.
With `COc1cnc(NS(=O)(=O)c2ccc(N)cc2)nc1` the Potency was “inactive”.

Test: qHTS for Inhibitors of the Functional Ribonucleoprotein Complex (vRNP) of Lymphocytic Choriomeningitis Arenaviruses (LCMV): Viability assay - alamar blue signal for LCMV Primary Screen (AID 1347085)
Details: alamar blue viability counter-screen, LCMV vRNP screen cells; series mostly up to 57.5 µM; activity change, negative = lower viability: at the top concentration

Compound `NC[C@H]1O[C@H](O[C@H]2[C@H](O[C@@H]3O[C@H](CO)[C@@H](O)[C@H]3O)C(O)[C@H](N)C[C@@H]2N)[C@H](N)[C@@H](O)[C@@H]1O` (stereo not given in full) has an activity change, negative = lower viability of -0.301% [at 11.5 µM].

In order of rising “activity change, negative = lower viability” value:
1. CCO[C@H](Cc1ccc(OCCc2ccc(OS(C)(=O)=O)cc2)cc1)C(=O)O  -15.3%
2. CCOC(=O)c1ccccc1O  -15.1%
3. NCC(=O)CCC(=O)O  -14.5%
4. CC(=O)NC(=O)c1ccccc1O  -12.4%
5. COc1cc(/C=C/C(=O)O[C@H]2CC[C@]34C[C@]35CC[C@]3(C)[C@@H]([C@H](C)CCC=C(C)C)CC[C@@]3(C)[C@@H]5CC[C@H]4C2(C)C)ccc1O  -4.22%
6. NC(N)=NS(=O)(=O)c1ccc(N)cc1  -3.46%
7. COC(=O)C1=C(C)NC(C)=C(C(=O)OCCc2ccc(N3CCN(C(c4ccccc4)c4ccccc4)CC3)cc2)C1c1cccc([N+](=O)[O-])c1 (stereo not given)  -2.26%
8. NS(=O)(=O)c1cc2c(cc1C(F)(F)F)NC(Cc1ccccc1)NS2(=O)=O (stereo not given)  -0.54%
9. CN1[C@@H]2CCC[C@@H]1CC(NC(=O)c1nn(C)c3ccccc13)C2 (stereo not given in full)  -0.107%
10. O=C(c1ccccc1)c1ccccc1  0.516%
11. CCCC(CCC)(C(=O)OCC)C(=O)OCC  0.727%
12. CC(N)CCCC(C)(C)O (stereo not given)  0.769%
13. NC(=O)COCCN1CCN(C(c2ccccc2)c2ccc(Cl)cc2)CC1 (stereo not given)  1.01%
14. O=C(O)C(S)C(S)C(=O)O (stereo not given)  1.43%
15. CC(=O)Nc1ccc(S(=O)(=O)Nc2cc(C)on2)cc1  2.34%
16. CN1CCN(C(=O)C2CCCCC2)CC1  2.47%
17. CC(O)C(=O)O (stereo not given)  3.25%
18. CC(C)CCOC(=O)c1ccc(N(C)C)cc1  3.73%
19. CC(C)CN(C[C@@H](O)[C@H](Cc1ccccc1)NC(=O)O[C@H]1CO[C@H]2OCC[C@H]21)S(=O)(=O)c1ccc(N)cc1  3.86%
20. O=C(O)COc1nn(Cc2ccccc2)c2ccccc12  4.35%
21. CS(=O)(=O)c1ccc([C@@H](O)[C@@H](CF)NC(=O)C(Cl)Cl)cc1  5.32%
22. NC(=O)c1cc[n+](CC2=C(C(=O)[O-])N3C(=O)[C@@H](NC(=O)Cc4cccs4)[C@H]3SC2)cc1  5.99%
23. Cc1ncc(CO)c(C=O)c1O  6.57%
24. COc1ccccc1N1CCN(CCCCNC(=O)c2ccc(-c3ccc(C(C)=O)cc3)cc2)CC1  6.59%
25. COC(=O)c1cc(Cl)c(NC(C)=O)cc1OC  7.04%
26. CN(C)[C@@H]1C(=O)C(C(N)=O)=C(O)[C@@]2(O)C(=O)C3=C(O)c4c(O)cccc4C[C@H]3C[C@@H]12  7.71%
27. C/C=C1\[C@H]2C=C(C)C[C@]1(N)c1ccc(=O)[nH]c1C2  9.96%
28. CC(=O)NS(=O)(=O)c1ccc(N)cc1  10.5%
29. O=S(=O)(O)c1ccc2nc(-c3ccccc3)[nH]c2c1  12.2%
30. Nc1ccc(O)cc1  13.5%
31. COCCc1ccccn1  13.6%
32. CCc1oc2ccccc2c1C(=O)c1cc(I)c(O)c(I)c1  14.4%
33. O=C(O)CCCC[P+](c1ccccc1)(c1ccccc1)c1ccccc1  15.5%
34. O=[N+]([O-])c1ccc(/C=N\O)o1  63.2%

For `C#CCC(Cc1cnc2nc(N)nc(N)c2n1)c1ccc(C(=O)N[C@@H](CCC(=O)O)C(=O)O)cc1` (stereo not given in full), the Potency was 217 nM (active).
With `NC(=O)N1c2ccccc2C=Cc2ccccc21` the Potency was “inactive”.
In the case of `COc1cc(OC)c(C(=O)CCCN2CCCC2)c(OC)c1`, the Potency is reported as “inactive”.
For `CCCc1nn(C)c2c(=O)[nH]c(-c3cc(S(=O)(=O)N4CCN(C)CC4)ccc3OCC)nc12`, the Potency was “inactive”.
In the case of `COc1cnc(NS(=O)(=O)c2ccc(N)cc2)nc1`, the Potency is reported as “inactive”.
